The text below walks through data of PubChem BioAssay AID2521 (Sanford-Burnham Center for Chemical Genomics, 2010).

Structures are written as SMILES. In all, about 330,000 compounds went through this assay and about 1,100 (0.33%) were called active. The full list was thinned out, with actives kept by preference. A number with no mark means an inactive call.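 How the source made its calls: active means inhibition above about 40% at 20 µM (limit read from the data); inactive means the rest.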

Chain of Apelin receptor (Homo sapiens) (P35414 whole entry, looked up): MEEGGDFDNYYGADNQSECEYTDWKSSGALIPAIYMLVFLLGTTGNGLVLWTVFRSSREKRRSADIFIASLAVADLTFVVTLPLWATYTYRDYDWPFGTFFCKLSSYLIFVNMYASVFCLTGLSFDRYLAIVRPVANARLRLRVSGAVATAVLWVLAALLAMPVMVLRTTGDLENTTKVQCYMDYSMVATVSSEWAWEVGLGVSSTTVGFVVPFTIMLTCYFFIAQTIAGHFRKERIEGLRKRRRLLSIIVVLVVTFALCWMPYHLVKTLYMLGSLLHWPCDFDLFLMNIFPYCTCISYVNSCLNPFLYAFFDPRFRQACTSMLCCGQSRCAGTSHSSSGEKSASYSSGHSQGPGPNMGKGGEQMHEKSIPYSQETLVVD

The test addresses Apelin receptor (Homo sapiens) (UniProt P35414). The test is described as follows: antagonists of human apelin receptor APJ, primary screen, CHO-K1 cells, beta-arrestin complementation, luminescence (AID 2521).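 Further: cells challenged with 10 nM apelin-13 agonist together with compound; plate controls were apelin-13 plus DMSO wells for no effect and DMSO wells lacking apelin-13 for full effect.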 As to conditions: at 20 µM, stronger effect = higher value.
For orientation: inhibition means the relative decrease from the control value, in per cent. Regarding `Cc1cccc(NC(=O)c2sc3nc(N4CCOCC4)c4c(c3c2N)CCCC4)c1`, the inhibition is 0.268%. The figure for `CC(=O)C1=C(O)C(=O)N(c2ccc(Br)cc2)C1c1ccc([N+](=O)[O-])cc1` (stereo not drawn) is 18.2%; for `CN=C1C=C/C(=N/N=c2\ccn(O)cc2C)C=C1C` it is 46% (active). As to `CCOc1ccc(S(=O)(=O)Nc2ccc(S(=O)(=O)Nc3cc(OC)ccc3OC)cc2)cc1`, the inhibition was 15.7%. Under `O=C(c1ccccc1Cl)N(Cc1ccccc1F)N1C(=O)CCCC1=O` stands -12.8%; under `Oc1ccc(N=Nc2nccs2)c(O)c1`, 47.6% (active). On to `Cc1cccc(N2CCC(NCc3c(C(=O)N4CCCCC4)nc4c(C)cccn34)CC2)c1`, for which the inhibition is -3.54%. Take `COC(=O)c1nc2n(n1)C(c1ccc([N+](=O)[O-])cc1)C(C(=O)Nc1ccc(Cl)cc1)=C(C)N2` (stereo not drawn): the inhibition is 2.59%. The figure for `CCC(C)NC(=O)N[C@@H](CCSC)C(=O)O` (stereo partly drawn) is 3.5%; for `Cc1ccc(C(=O)COC(=O)c2cccc(N3C(=O)c4c(C)nc5ccccc5c4C3=O)c2)cc1C` it is -8.71%. In the case of `Cc1cc(C)n(-c2nc(O)cc(=O)[nH]2)n1`, the inhibition was 9%. Turning to `COc1cc(/C=C(\C#N)c2nc3c(s2)CC(C)CC3)ccc1O` (stereo not drawn), the inhibition is 40.9% (active).

In the case of `Cc1ccc(NC(=O)c2sc3nc(N)c(C#N)cc3c2N)cc1`, the inhibition is 5.56%.

`COc1cc(/C=N\NC(=O)CNC(=O)c2cccc([N+](=O)[O-])c2)ccc1O`: the inhibition is 53.6% (active). Regarding `CN(C)CCOc1cccc(Br)c1`, the inhibition is 7.12%. As to `CCCCCCNC(=O)CSc1nccn1Cc1ccccc1`, the inhibition is 15.6%.

For `O=C(N=C1SC2CS(=O)(=O)CC2N1c1ccccc1)c1ccccc1` (stereo not drawn), the inhibition is -0.987%.

For `O=C(/C=C/c1cccs1)NCc1cccnc1`, the inhibition is -1.62%. `Cc1cccc(-n2c(O)c(C=Nc3ccccc3N)c(=O)[nH]c2=O)c1`: the inhibition is 55.5% (active).

`O=C(O)CC1S/C(=N\N=C/c2ccccc2O)N(c2ccc(O)cc2)C1=O` (stereo not drawn): the inhibition is -8.74%. `Cc1csc(NC(=O)CSc2nnc(-c3cccnc3)o2)n1`: the inhibition was 14.2%. Turning to `CCc1ccc(CNC(=O)C2CCCN(c3nc4ccccc4o3)C2)cc1` (stereo not drawn), the inhibition is -5.94%. `Cc1ccc(S(=O)(=O)N(Cc2ccc(Cl)cc2)c2ccccc2C(=O)NCc2cccnc2)cc1`: the inhibition was -7.26%. As to `O=C(NNC(=S)NC1CC2CCC1C2)c1ccc(Cl)cc1` (stereo not drawn), the inhibition was -4.76%.

For the molecule `CCCCC(=O)Nc1c2c(nn1-c1ccc([N+](=O)[O-])cc1)CS(=O)(=O)C2`, the inhibition is 9.67%.

In the case of `CCN(CC)CCCSc1nc2ccccc2s1`, the inhibition is 5.23%.

`CN1CCN(/N=C2/C(=O)Nc3ccc([N+](=O)[O-])cc32)CC1`: the inhibition was 2.6%.

Take `CCOC(=O)C(CCOc1cccc(CC)c1)C(=O)OCC`: the inhibition was 0.162%. In the case of `Cc1cccc(N(C(=O)c2ccc(CN3CCOCC3)o2)C(C(=O)NC2CCCCC2)c2ccc(F)cc2)c1` (stereo not drawn), the inhibition is 0.911%. For the molecule `C=CCn1c(C(C)NC(=O)CC)nc2ccccc21` (stereo not drawn), the inhibition is 8.11%.

In the case of `CCCn1nc2cc(C(=O)NCc3ccccc3)ccc2c1OCC`, the inhibition is -8.45%. As for `Cc1ccc(-n2c(C)cc(C(=O)CSc3nnc4ccccn34)c2C)cc1`, the inhibition is -19.2%. The figure for `CC(=O)c1c(C)[nH]c(C(=O)CN2C(=O)NC(C)(C)C2=O)c1C` is 8.53%; for `Cc1cccc(N2CCN(S(=O)(=O)c3ccc4[nH]c(=O)c(=O)[nH]c4c3)CC2C)c1` (stereo not drawn) it is 0.293%; for `CN(C)S(=O)(=O)c1cccc(NC(=S)NCc2ccc3c(c2)OCO3)c1` it is 3.11%. With `COc1cccc(NC(=O)C(=O)c2cn(CC(=O)N3CCOCC3)c3ccccc23)c1`, the inhibition was -7%. In the case of `O=C1/C(=C/c2coc3ccc(O)cc3c2=O)SC(=S)N1c1ccccc1`, the inhibition was 29.3%. Take `O=[N+]([O-])c1cc(Cl)cc(/C=N/NC(=S)Nc2cc(S(=O)(=O)N3CCOCC3)ccc2Cl)c1O`: the inhibition is 42.1% (active). With `CCOC(=O)c1c(/N=C/C2C(=O)CC(C)(C)CC2=O)sc(C)c1C`, the inhibition is 3.91%. Turning to `COc1ccccc1NC(=O)c1c(Br)cnn1C`, the inhibition is -0.0339%. As for `COCC(C)OC(=O)c1c(N)n(CCCN2CCOCC2)c2nc3ccccc3nc12` (stereo not drawn), the inhibition was 10.9%. Regarding `CCCNc1ncnc2sc(C)c(C)c12`, the inhibition is 19.7%. Consider `O=[N+]([O-])c1c(NCCO)cc(Sc2nc3ccccc3s2)c2nonc12`, for which the inhibition is 95.4% (active).

With `CCCc1nc2c(C)cc(-c3nc4ccccc4n3C)cc2n1Cc1ccc(-c2ccccc2C(=O)O)cc1`, the inhibition was 9.96%.

For the molecule `Cc1cc(/C=N/Nc2ccc([N+](=O)[O-])cn2)c(C)n1-c1cccc(C(=O)O)c1`, the inhibition is 42.4% (active). On to `Cc1ccc(S(=O)(=O)N2CCN(CC(=O)N/N=C/c3cc([N+](=O)[O-])ccc3Cl)CC2)cc1`, for which the inhibition is -9.95%. `CCC(=O)c1ccc(OC(=O)/C=C/c2cc(OC)c(OC)c(OC)c2)cc1`: the inhibition is 20.9%.

In the case of `Cc1ccc(/C=N/NC(=S)Nc2cccc(S(=O)(=O)N(C)C)c2)o1`, the inhibition is -8.56%. The figure for `Cc1c(NC(=O)CSc2cccc3cccnc23)c(=O)n(-c2ccccc2)n1C` is 21.8%; for `CSC1=N/C(=C\C=C\c2cccs2)C(=O)S1` it is 5.36%; for `O=C1C(Cc2ccc(O)cc2)NC(=S)N1Cc1ccccc1` (stereo not drawn) it is 7.09%.

Turning to `CCN(CC(=O)Nc1ccc(OC)cc1)C(=O)CSCc1ccc(C)cc1`, the inhibition is 12.9%.

Take `Cn1c(N)cc(-c2ccc(F)cc2)c(C#N)c1=O`: the inhibition was 16%. The figure for `CCC1Nc2ncnc(N3CCN(c4ccccc4)CC3)c2N(Cc2ccc(Cl)cc2)C1=O` (stereo not drawn) is 85.9% (active); for `Cc1ccc(CC(=O)Nc2cccc(C#N)c2)cc1` it is 7.58%.

Regarding `COc1ccc(N2CCN(C(=O)CNS(=O)(=O)c3ccc(C)c(C)c3)CC2)cc1`, the inhibition is 3.43%. With `Cc1nc(CN2CCN(C(=O)CCc3nnc(Cc4c[nH]c5ccccc45)o3)CC2)cs1`, the inhibition is 21.1%. `CCOC(=O)c1cnc(Nc2nc3ccccc3o2)nc1CSC(=S)N1CCCCC1`: the inhibition was 44.1% (active). Under `O=C(NNc1cc(Cl)ccc1Cl)c1cccnc1Cl` stands -13.7%; under `CS(=O)(=O)N1CCc2cc(C(=O)Nc3ccccc3)ccc21`, 6.74%; under `CC1=C(C(=O)Nc2cc(C)ccn2)C(c2cnn(C)c2)C2=C(CC(c3ccccc3)CC2=O)N1` (stereo not drawn), -2.45%.

For the molecule `Cc1nonc1OCCn1nnnc1N`, the inhibition is -11.5%. Regarding `O=C(CSc1ncnc2c1nnn2Cc1ccc(F)cc1)NC1CCCC1`, the inhibition was 23.2%. As for `CCOC(=O)c1cnc2nc(SCc3ccccc3Cl)[nH]n2c1=O`, the inhibition is -11.5%.

With `COc1cccc(C(=O)N/N=C(\C)c2cccc(NC(=O)c3ccc(F)cc3)c2)c1OC`, the inhibition was -21.2%. Regarding `CC(C)C(=O)N1CCC2(CC1)Oc1ccc(F)cc1C(=O)C21CC(c2ccccc2)=NO1` (stereo not drawn), the inhibition was -0.0582%.

Take `COc1cc(NS(=O)(=O)c2ccc3ccccc3c2)c2ncccc2c1`: the inhibition is 65.3% (active).

For the molecule `CSc1cc(C)n(-c2ccccc2C)c(=S)c1C(C)=O`, the inhibition was 7.52%.

On to `CSCCC(NC(=O)COc1ccccc1)C(=O)OCC(=O)c1cc2ccccc2o1` (stereo not drawn), for which the inhibition was 56.3% (active). In the case of `COc1cc(/C=C2/SC(=S)N(Cc3ccccc3)C2=O)cc(OC)c1O`, the inhibition was 44.9% (active). With `COCCCNc1nc2ccccc2nc1NS(=O)(=O)c1ccc(F)cc1`, the inhibition was 8.77%. The figure for `COc1ccc(CNc2cc(C)cc(C)c2)cc1OC` is -9.47%; for `Cc1cccc2cc3c(N)c(C(=O)N4CCCc5ccccc54)sc3nc12` it is 95.8% (active); for `CCc1c(C)sc(NC(=O)c2cccs2)c1C(N)=O` it is 1.68%. The figure for `CC(C)C(=O)N1CC(=O)Nc2ccc(F)cc2C1c1ccc(F)cc1` (stereo not drawn) is 5.88%; for `Cn1cc[n+](C)c1COc1ccc(C=O)cc1` it is -7.79%. Regarding `COc1ccc(S(=O)(=O)n2cnc3ccccc32)c(C)c1`, the inhibition was 2.56%. For `COC(=O)c1cc(NC(=O)CN2CCC(C(N)=O)(N3CCCCC3)CC2)cc(C(=O)OC)c1`, the inhibition was 12.5%. For the molecule `CN(CC(=O)Nc1ccc(F)c(F)c1F)C(=O)C1CC(=O)N(C2CCCC2)C1` (stereo not drawn), the inhibition was 19.9%. Take `c1ccc2cc(CCCc3cc4ccccc4cn3)ncc2c1`: the inhibition was 9.5%. Regarding `COc1cccc(/C=C2/SC(=S)N(CC(=O)NC3C=CS(=O)(=O)C3)C2=O)c1` (stereo not drawn), the inhibition was 2.32%.

As for `CC1CCN(C(=O)c2cc3nc(C4CC4)cc(C(F)(F)F)n3n2)CC1`, the inhibition was 1.74%. Take `CC(C)C[C@@H](N)c1nnc(SCC(=O)c2ccc(Cl)cc2)o1`: the inhibition was 6.62%. Take `CNC(=O)c1sc(NCc2ccccc2OC)nc1C`: the inhibition was -1.64%. As to `COc1ccc(S(=O)(=O)N2CCOCC2)c(C)c1C`, the inhibition is 3%. Consider `O=C1Oc2ccccc2C(=O)/C1=C/c1ccccc1O`, for which the inhibition was 3.82%.

For the molecule `O=[N+]([O-])c1ccc(N(CCO)Cc2ccccc2)c([N+](=O)[O-])c1`, the inhibition was -2.49%.

Take `CC1CCCCN1C(=O)CCS(=O)(=O)Cc1ccccc1` (stereo not drawn): the inhibition was 11.3%. Consider `O=C(CSc1cccc2cccnc12)N/N=C/c1cccnc1`, for which the inhibition was 41.8% (active).

With `CC(=O)c1ccc(S(=O)(=O)N(C)CCCC(=O)N(C)Cc2ccccc2F)cc1`, the inhibition is -6.03%. Consider `CC(C)c1ccc(NS(=O)(=O)c2cn(C)c(=O)n(C)c2=O)cc1`, for which the inhibition was 7.41%. Turning to `CC(=O)C1=C(O)C(=O)N(c2cccnc2)C1c1ccc([N+](=O)[O-])cc1` (stereo not drawn), the inhibition is 5.89%. The figure for `Cc1ccc(C(=O)OC(C)CN2CCOCC2)cc1` (stereo not drawn) is -14.4%.
